Shiga inhibitor – A qHTS for Small Molecule Inhibitors of Shiga Toxin; Vero cells, Shiga toxin protein synthesis inhibition reporter; inhibition, % at 38.7 µM; 290,000 compounds, 9.2% hits; AID 2315, 2010; in the data active = inhibition mostly above about 28%, no sharp cut-off; inactive = mostly below about 43%
HCMV antiviral – qHTS Assay for inhibitors of the human cytomegalovirus (HCMV); activity change, negative = inhibition, % at 57.5 µM; HFF cells, HCMV-luciferase reporter, 72 h; hits give low values; 410,000 compounds, 4.5% hits; in the data active = activity change below about -60%; inconclusive = no clear call, values can overlap the other calls; inactive = above about -39%
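Two compound doses tested in HFFs infected with HCMV-luciferase, MOI 1 PFU/cell, 72 h at 37C. Lysate luminescence read with OneGlo; data normalized against buffer-only and 10uM Salinomycin inhibitor controls.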
CHX counter – Cycloheximide Counterscreen for Small Molecule Inhibitors of Shiga Toxin; cell reporter, cycloheximide protein synthesis inhibition counterscreen; max response, %; 300,000 compounds, 12% hits; AID 2314, 2010; in the data active = max response mostly above about 13%, no sharp cut-off; inactive = mostly below about 14%; also: read at 38.3 µM for the half of the compounds with a filed dose
Pf growth 96h – Primary qHTS for delayed death inhibitors of the malarial parasite plastid, 96 hour incubation; P. falciparum luciferase reporter growth, 96 h; 320,000 compounds, 6.9% hits; Potency, µM (highest dose often 28.7 µM), hits mostly inhibitors
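Luminescence readout: decreased luciferase signal marks inhibited growth of reporter-expressing P. falciparum in infected red cells (2% hematocrit, 0.05% parasitemia final), exposed to compound two generations (96 h, 37 C, 5% CO2).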
Pf growth 48h – Primary qHTS for delayed death inhibitors of the malarial parasite plastid, 48 hour incubation; AID 504832, 2011; P. falciparum luciferase growth in erythrocytes, 48 h; Potency, µM (highest dose often 28.7 µM), actives largely listed as inhibitors; 310,000 compounds, 5.9% hits
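Erythrocytes infected with P. falciparum carrying an integrated firefly luciferase reporter (2% hematocrit, 0.1% parasitemia final) were exposed to compounds in RPMI 1640 with 0.5% Albumax at 37 C, 5% CO2. Growth inhibition was scored as reduced luminescence.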
Numbers stand for hits; - = inactive; ? = inconclusive; . = no result given; [ ] = dose if it differs, or a comment. An excerpt weighted towards active compounds, which were near 20% of everything screened. Unless noted, calls follow the shape of the dose curve; as a rule, active = well fitted inhibition curve with a large enough effect; inconclusive = small, poorly fitted or top-dose-only effect, or another doubt; inactive = no such curve, though single readings can be large or run the other way.

SMILES	Shiga inhibitor	HCMV antiviral	CHX counter	Pf growth 96h	Pf growth 48h
O=C(Nc1cccc(Br)c1)c1cc(S(=O)(=O)N2CCCCC2)c[nH]1	.	-	.	.	.
Cc1oc(-c2cccs2)nc1CS(=O)CC(=O)NCCCN1CC(C)CC(C)C1 (centres undefined)	-	-	-	11.7µM	.
COc1cc(CNC(C)c2ccccc2)c(Br)cc1OCC(N)=O (centres undefined)	-	-	-	8.3µM	.
CCOC(=O)CN(C(=O)c1ccccc1[N+](=O)[O-])C(C)(C)C	-	?	-	-	-
O=C(NCCc1ccc(Cl)cc1)c1ccc2c(c1)N(Cc1ccc(F)cc1Cl)C(=O)CS2	.	-64	.	.	.
CN(C)c1ccc(C(=O)NCc2ccc3c(c2)OCO3)cc1	-	-	-	-	-
COc1ccccc1N1CCN(C(=O)CCCNC(=O)Cn2cnc3sc(C)c(C)c3c2=O)CC1	-	-	-	-	-
O=C(NCCc1ccccc1)c1ccc2c(c1)OCCO2	-	-79.1	-	-	-
O=C(c1ccccc1Br)N1CCCC(c2nc(-c3cccs3)no2)C1 (centres undefined)	114	-89	36	-	-
CCCCCCn1nc(C(=O)OCC(=O)c2c(N)n(C)c(=O)n(C)c2=O)c2ccccc2c1=O	-	-	-	13.1µM	11.7µM
COc1cccc2c(Nc3ccccc3C)cc(C)nc12	-	?	-	-	?
O=C(c1ccc(COc2ccc(F)cc2)o1)n1cc(Br)cn1	-	-	-	-	-
COc1ccc(NC(=O)Nc2nnc(-c3ccncc3)s2)cc1	-	?	-	-	-
COc1ccc(C2=CC(c3cccc(C)c3)n3nnnc3N2)cc1 (centres undefined)	-	-	28	.	.
COC(=O)[C@@H]1CC[C@H](C)[C@@H](c2ccc(C)cc2)N1C(=O)c1ccc(/C=N/OCC[C@@H]2C=C[C@H](OC(C)=O)[C@@H](COC(C)=O)O2)cc1	-	.	-	10µM	?
Nc1ccc(N2CCN(c3ncc(C(F)(F)F)cc3Cl)CC2)c(C(F)(F)F)c1	.	-104.2	.	.	.
Cc1ccc(NC(=O)Cn2cc(S(=O)(=O)N3CCN(c4ccccc4F)CC3)c3ccccc3c2=O)cc1F	.	-	.	.	.
COc1ccc(NS(=O)(=O)c2cc(NC(=O)c3sccc3C)ccc2N2CCOCC2)cc1	-	-	-	?	10.4µM
O=C(Nc1ccc(F)c(Cl)c1)c1ccc2nc([C@@H]3O[C@H](CO)[C@H](O)[C@H](O)[C@H]3O)[nH]c2c1	.	-	.	.	.
O=C(OCC1CC(c2ccccc2)=NO1)c1ccc(Br)cc1 (centres undefined)	-	-	-	-	-
Cn1cc(-c2cc3n(n2)CCC(=O)N3CC(=O)NCc2ccccc2)c2ccccc21	.	-	.	.	.
CS(=O)(=O)c1ccc2nc(NC(=O)C3COc4ccccc4O3)sc2c1 (centres undefined)	-	-	25	.	-
CC/C(=N\NC(=O)c1ccoc1C)c1ccc(C)o1	149	-	82	-	-
O=C1/C(=C/c2cccs2)CCC/C1=C\c1cccs1	108	-	39	-	-
COc1ccc(C(=O)N/N=C/c2ccc(OC(=O)c3cccs3)cc2)cc1	-	-	-	-	-
SMILES	Shiga inhibitor	HCMV antiviral	CHX counter	Pf growth 96h	Pf growth 48h
CCCCn1nc(NC(=O)CC(C)C)c2cc3cc(OC)ccc3nc21	-	-	-	?	?
C/C(N)=C(/C#N)C(=O)CSc1n[nH]c(-c2ccccc2Br)n1	66	-	46	?	?
CCc1nc(C(N)=O)c2[nH]c(=O)n(-c3ccccc3F)c2n1	-	-	-	-	-
C/C(N)=C(/C#N)C(=O)COc1ccc(Cl)cc1Cl	-	-	48	-	-
C/C(=N\NC(=S)NC(C)C)c1ccccc1OC(F)F	-	-114	-	8.3µM	-
O=C(COC(=O)c1ccc(O)cc1O)Nc1ccc2c(c1)OCCO2	.	-	.	-	-
Cc1ccc(C)c(CSc2nc3ccncc3n2CC(=O)Nc2ccc(C)c(C)c2)c1	-	.	-	-	?
COCCN(C(=O)COC(=O)c1cc2ccccc2cc1O)c1c(N)n(Cc2ccccc2)c(=O)[nH]c1=O	.	-	.	-	-
C/C(=N\NC(=O)COc1ccc(C)cc1C(C)C)c1cc2ccccc2o1	-	-	-	?	-
Cc1ccc(S(=O)(=O)N2CCN(C(=O)CCc3c[nH]c4ccccc34)CC2)cc1	.	-	.	?	?
Cn1c(=O)c2c(nc(N3CCN(c4ccccn4)CC3)n2Cc2ccc(Cl)cc2Cl)n(C)c1=O	-	-	-	-	-
N/C(=N\OC(=O)c1ccc2ccccc2c1)c1ccncc1	117	-	37	-	?
Cc1ccc(C(C(=O)NC(C)(C)C)N(C(=O)CCC(=O)Nc2ccccn2)c2ccccc2F)cc1 (centres undefined)	-	?	-	?	?
COc1ccc(-c2cccc(C3C4C=CCCC4(C)C(=O)N3Cc3ccccc3)c2)cc1 (centres undefined)	-	.	-	.	.
CCN(CC)CCN(C(=O)c1ccc2ncsc2c1)c1nc2cc3c(cc2s1)OCO3	125	-	75	-	-
Cc1nn(-c2ccccc2)c2nc(N)c(C#N)c(-c3ccc(C(C)(C)C)cc3)c12	-	-	-	4.7µM	?
COc1cc([N+](=O)[O-])cc(/C=N/NC(=O)c2cccnc2)c1O	-	-88.1	-	?	-
COc1ccc(NC(=O)c2cccc(S(=O)(=O)Nc3ccc(Br)cc3)c2)cn1	-	-90	-	-	-
CC(C)C(CCNC1CCN(C)CC1)c1ccc(Cl)cc1 (centres undefined)	-	-98.9	-	?	-[0.00184 µM]
COc1ccc(CCNC(=O)CSc2ccc(-c3ccco3)nn2)cc1OC	-	-63	-	-	-
Cc1ccc2cc(NC(=O)C3(C)CCN3CC(C)C)ccc2n1 (centres undefined)	.	-	.	.	.
CCOc1ccc(-c2nc(CSCC(=O)N3CCN(C(=O)c4ccco4)CC3)c(C)o2)cc1	94	-	25	?	.
O=c1oc2ccc3ccccc3c2cc1-c1nc2ccccc2o1	.	-	.	.	.
CCOC(=O)C1(Cc2cccc(F)c2)CCN(CC(O)CO)CC1 (centres undefined)	-	-	-	-	-
CCOC(=O)C1CCCN(C(=O)c2cc(S(=O)(=O)N3CCCCCC3)ccc2OC)C1 (centres undefined)	.	-	.	9.3µM	9.3µM
SMILES	Shiga inhibitor	HCMV antiviral	CHX counter	Pf growth 96h	Pf growth 48h
Cc1sc(N)nc1-c1ccc2c(c1)OCCO2	52.6	-	17.5	?	-
Cc1ccc(Cn2c(=N)c(C(=O)NCCN3CCOCC3)cc3c(=O)n4ccccc4nc32)cc1	-	-	-	?	?
COc1ccccc1NC(=O)c1oc2ccccc2c1C	.	-	.	.	.
Cc1nnc(N/N=C/c2ccccc2O)n1N	31	-104	17	-	-
Cc1cc(OCc2cc(C(=O)NCc3csc(C(C)C)n3)no2)cc(C)c1Cl	-	-	20.0	-	-
Cc1sc(NC(=O)c2sc3nc4c(C)cccc4cc3c2N)c(C#N)c1C	37.5	-	18.9	?	?
S=c1[nH]nc(-c2ccncc2)n1/N=C/C(Cl)=C\c1ccccc1	61	-87	24	-	?
CC(=O)c1cccc(NC(=O)C2CC(=O)N(c3ccc4c(c3)OCCO4)C2)c1 (centres undefined)	.	-	.	-	-
Cc1noc(C)c1C(=O)Nc1ccc(Cl)cc1C(F)(F)F	-	-	-	.	?
Cc1ccc(NC(=O)CSCC(=O)N(C)Cc2ccc(Cl)c(Cl)c2)cc1	.	-	.	?	?

High-throughput results (PubChem)
